In PubChem BioAssay AID1159580 (chemical genetic matrix, 2015):
“And” between values parts separate entries of the source, which are not always exact repeats. Identical values can stand only once. The whole screen tested about 5,500 compounds, of which about 2,000 (36%) were called active. Not shown: some 18% with an inconclusive outcome. Cut-off read from the data, not from the text of the source: active = normalized growth mostly below about 0.91 (no sharp cut-off); inconclusive = no clear call, values can overlap the other calls; inactive = mostly above about 0.92. Some of the results follow.

Experiment: chemical genetic growth profiling, strain panel (AID 1159580);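 note: tested at 20 µM; growth read once vehicle control cultures reached saturation at 30 °C; 1 = growth at the plate median or of vehicle wells; lower values mean less growth of the strain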
Settings: S. cerevisiae deletion strains, growth OD

Measured: normalized growth

CC1(C)C(=O)[C@@H]2O[C@@H]2[C@@]2(C)C1C[C@@H](O)[C@]1(C)C2CC[C@@]2(C)[C@H](c3ccoc3)OC(=O)C3OC321 (stereo partly specified)
inactive: locus YAL021C, strain ccr4, stronger effect = lower value 0.981 | locus YAL026C, strain drs2, stronger effect = lower value 0.969 | locus YAL030W, strain snc1, stronger effect = lower value 0.982 | locus YBL061C, strain skt5, stronger effect = lower value 0.989 | locus YBR009C, strain hhf1, stronger effect = lower value 1 | locus YBR021W, strain FUR4, stronger effect = lower value 0.965 | locus YBR023C, strain chs3, stronger effect = lower value 0.998 | locus YBR171W, strain sec66, stronger effect = lower value 0.994 | locus YBR229C, strain ROT2, stronger effect = lower value 1 | locus YBR231C, strain swc5, stronger effect = lower value 0.995 | locus YBR279W, strain paf1, stronger effect = lower value 0.987 | locus YCL011C, strain gbp2, stronger effect = lower value 0.999 | locus YCL016C, strain dcc1, stronger effect = lower value 0.997 | locus YCL029C, strain bik1, stronger effect = lower value 0.988 | locus YCL061C, strain MRC1, stronger effect = lower value 1.01 | locus YCL069W, strain vba3, stronger effect = lower value 0.999 | locus YCR088W, strain abp1, stronger effect = lower value 1 | locus YDL005C, strain med2, stronger effect = lower value 0.987 | locus YDL035C, strain GPR1, stronger effect = lower value 0.998 | locus YDL040C, strain nat1, stronger effect = lower value 0.998 | locus YDL074C, strain BRE1, stronger effect = lower value 0.972 | locus YDL101C, strain DUN1, stronger effect = lower value 1 | locus YDL134C, strain PPH21, stronger effect = lower value 0.989 | locus YDL185W, strain tfp1, stronger effect = lower value 0.997 | locus YDL192W, strain arf1, stronger effect = lower value 0.988 | locus YDR001C, strain nth1, stronger effect = lower value 1 | locus YDR069C, strain doa4, stronger effect = lower value 0.999 | locus YDR101C, strain arx1, stronger effect = lower value 0.971 | locus YDR137W, strain rgp1, stronger effect = lower value 1 | locus YDR150W, strain NUM1, stronger effect = lower value 1 | locus YDR159W, strain sac3, stronger effect = lower value 0.998 | locus YDR162C, strain NBP2, stronger effect = lower value 1 | locus YDR195W, strain ref2 0.989 | locus YDR297W, strain sur2, stronger effect = lower value 0.99 | locus YDR318W, strain mcm21, stronger effect = lower value 0.974 | locus YDR334W, strain swr1, stronger effect = lower value 0.989 | locus YDR335W, strain msn5, stronger effect = lower value 0.987 | locus YDR388W, stronger effect = lower value 0.991 | locus YDR392W, strain spt3, stronger effect = lower value 0.984 | locus YDR502C, strain sam2, stronger effect = lower value 0.957 | locus YEL003W, strain gim4, stronger effect = lower value 1.01 | locus YEL037C, strain rad23, stronger effect = lower value 0.988 | locus YEL061C, strain CIN8 (second series), stronger effect = lower value 1 | locus YER015W, strain faa2, stronger effect = lower value 0.996 | locus YER016W, strain bim1, stronger effect = lower value 0.995 | locus YER110C, stronger effect = lower value 0.976 | locus YER111C, strain swi4, stronger effect = lower value 0.996 | locus YER155C, strain BEM2 (second series), stronger effect = lower value 1 | locus YER155C, strain BEM2, stronger effect = lower value 1 | locus YER167W, strain BCK2, stronger effect = lower value 1.01 | locus YFR010W, strain ubp6, stronger effect = lower value 1 | locus YGL078C, strain dbp3, stronger effect = lower value 0.985 | locus YGL086W, strain mad1, stronger effect = lower value 0.977 | locus YGL167C, strain pmr1, stronger effect = lower value 1.01 | locus YGL173C, strain kem1, stronger effect = lower value 1 | locus YGL227W, strain vid30, stronger effect = lower value 1 | locus YGL240W, strain doc1, stronger effect = lower value 1 | locus YGL248W, strain PDE1, stronger effect = lower value 0.998 | locus YGL253W, strain hxk2, stronger effect = lower value 1 | locus YGR135W, strain pre9, stronger effect = lower value 0.952 | locus YGR229C, strain SMI1, stronger effect = lower value 0.981 | locus YGR252W, strain gcn5, stronger effect = lower value 0.845 | locus YHR013C, strain ard1, stronger effect = lower value 0.993 | locus YHR027C, strain rpn1, stronger effect = lower value 0.997 | locus YHR030C, strain SLT2, stronger effect = lower value 1.02 and 0.977 | locus YHR079C, strain IRE1 (second series), stronger effect = lower value 0.991 | locus YHR079C, strain IRE1, stronger effect = lower value 0.986 | locus YHR094C, strain hxt1, stronger effect = lower value 0.989 | locus YHR129C, strain ARP1, stronger effect = lower value 1 | locus YHR142W, strain chs7, stronger effect = lower value 0.993 | locus YHR200W, strain rpn10, stronger effect = lower value 0.982 | locus YIL066C, strain RNR3, stronger effect = lower value 1.01 | locus YIL073C, strain SPO22, stronger effect = lower value 0.992 | locus YIL125W, strain kgd1, stronger effect = lower value 0.992 | locus YIR030C, strain dcg1, stronger effect = lower value 0.994 | locus YJL092W, strain hpr5, stronger effect = lower value 1 | locus YJL095W, strain BCK1 (second series), stronger effect = lower value 0.994 | locus YJL095W, strain BCK1, stronger effect = lower value 0.982 and 0.983 | locus YJL115W, strain asf1, stronger effect = lower value 0.989 | locus YJL129C, strain trk1, stronger effect = lower value 0.985 | locus YJL134W, strain LCB3, stronger effect = lower value 0.997 | locus YJL154C, strain vps35, stronger effect = lower value 0.999 | locus YJL164C, strain tpk1, stronger effect = lower value 0.981 | locus YJL166W, strain qcr8, stronger effect = lower value 0.983 | locus YJL168C, strain set2, stronger effect = lower value 0.985 | locus YJL187C, strain SWE1 (second series), stronger effect = lower value 0.984
